# Experimental data: PubChem BioAssay (NCI)
# About 79,000 compounds went through this panel and 15% of them were active in at least one assay; those are over-represented in the sample as a whole. A number with no mark means an inactive call. Activity calls are given as the source filed them. Cut-off read from the data, not from the text of the source: active = growth inhibition above about 70%; inactive = the rest.
# Assays:
# [1] = NCI Yeast Anticancer Drug Screen. Data for the rad50 strain (AID 155);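 note: 0% = growth of vehicle-only cultures of the same strain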; conditions: S. cerevisiae rad50 strain growth inhibition, stronger effect = higher value
# How it was run: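 Relative growth inhibition (compound vs vehicle) was measured in yeast with a defined repair-gene alteration.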
# [2] = NCI Yeast Anticancer Drug Screen. Data for the mec2-1 strain (AID 157); conditions: S. cerevisiae mec2-1 strain, stronger effect = higher value
# How it was run: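 Readout is yeast growth inhibition, normalised to vehicle-treated controls, in the mec2-1 strain exposed to compound.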
# [3] = NCI Yeast Anticancer Drug Screen. Data for the sgs1 mgt1 strain (AID 161);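 note: 0% = growth of cultures given vehicle only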; conditions: S. cerevisiae sgs1 mgt1 strain, stronger effect = higher value
# How it was run: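 This yeast growth screen uses a strain with defined DNA-repair lesions; compound-treated growth is compared with vehicle-treated growth.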
# [4] = NCI Yeast Anticancer Drug Screen. Data for the cln2 rad14 strain (AID 165);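 note: 0% = growth equal to vehicle treated cultures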; conditions: S. cerevisiae cln2 rad14 strain, stronger effect = higher value
# How it was run: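 Relative to vehicle controls, growth inhibition of compound-treated cln2 rad14 yeast was recorded.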
# [5] = NCI Yeast Anticancer Drug Screen. Data for the bub3 strain (AID 167); conditions: S. cerevisiae bub3 mutant strain, stronger effect = higher value
# How it was run: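 Screening used yeast with an engineered genetic alteration affecting cell cycle control. Compound-exposed cultures were compared with vehicle cultures, and reduced growth was taken as inhibition.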
# [6] = NCI Yeast Anticancer Drug Screen. Data for the mlh1 rad18 strain (AID 175); conditions: S. cerevisiae mlh1 rad18 strain growth inhibition, stronger effect = higher value
# How it was run: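 Test agents were incubated with a yeast strain of defined genotype (DNA damage repair defect). Inhibition of growth was derived by comparison with vehicle-exposed cultures.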
# [7] = at 5.0 µM (retest, dose inferred, filed as 0.5)
# [8] = at 50.0 µM (retest, dose inferred, filed as 5.0)
Structure (SMILES),"growth inhibition [1, 7]","growth inhibition [1, 8]",growth inhibition ([1]; at 50.0 µM),"growth inhibition [2, 7] [%]","growth inhibition [2, 8]",growth inhibition ([2]; at 50.0 µM),"growth inhibition [3, 7]","growth inhibition [3, 8]",growth inhibition ([3]; at 50.0 µM),"growth inhibition [4, 7] [%]","growth inhibition [4, 8]",growth inhibition ([4]; at 50.0 µM),"growth inhibition [5, 7]","growth inhibition [5, 8]",growth inhibition ([5]; at 50.0 µM),"growth inhibition [6, 7]","growth inhibition [6, 8]",growth inhibition ([6]; at 50.0 µM)
NC(=O)NN=C1CSSC1,7%,48%,96.2% (active),4,23%,76.5% (active),3%,34%,58%,-9,-6%,-3.8%,1%,2%,77.8% (active),-1%,72% (active),94.2% (active)
[Cl][Pt+2]([Cl])([Cl])[Cl].[NH-]CC1(C[NH-])CCCC1,86% (active),99% (active),90.2% (active),68,99% (active),90.8% (active),62%,86% (active),90.3% (active),57,81% (active),86% (active),61%,88% (active),93% (active),56%,98% (active),83.5% (active)
CCCCCCCNCCCCCC,64%,92% (active),67.7%,20,69%,63.8%,73% (active),93% (active),84.7% (active),28,86% (active),68.3%,75% (active),97% (active),67.1%,78% (active),94% (active),48.6%
O=C(CCN1CCCC1)c1ccc(Oc2ccc(F)cc2)cc1,28%,50%,69.8%,20,48%,11.7%,31%,60%,47.2%,34,68%,54.7%,31%,72% (active),49.4%,30%,56%,63.4%
CCCNC(=O)OCc1ccc(NCCN(CC)CC)c2c(=O)c3ccccc3sc12,10%,17%,69%,-7,-6%,-24%,-4%,16%,-8.85%,13,17%,9.95%,14%,10%,-31.1%,3%,2%,1.05%
CC1(COc2ccccc2OCC2(C)CO2)CO1 (stereo unspecified),5%,4%,12.2%,2,1%,1.15%,0%,10%,7.75%,2,4%,70.7% (active),-2%,-3%,5.6%,7%,36%,5.35%
Cc1c2ccnc(C(N)=O)c2c(C)c2c1[nH]c1ccccc12,9%,90% (active),76.1% (active),12,98% (active),48.1%,7%,84% (active),38.6%,11,79% (active),47.1%,7%,97% (active),56.1%,12%,97% (active),73.9% (active)
